The text below walks through data of PubChem BioAssay (NCI).

What all share (experiment): NCI-60 one-dose screen, 48 h (100 = growth as untreated, 0 = no growth, -100 = all killed)
Settings in all cases: 10 µM unless noted

The subject of assay [1] is DU-145 prostate.
In assay [2] the test system is K-562 leukemia.
For assay [3], the system named is MALME-3M melanoma.
For assay [4], the system named is MDA-MB-231 breast.
For assay [5], the system named is RXF 393 renal.
In assay [6] the test system is SF-268 CNS.
Assay [7] relates to SF-295 CNS.
In assay [8] the test system is SF-539 CNS.
The subject of assay [9] is M14 melanoma.

About 83,000 compounds went through this panel and 20% of them were active in at least one assay; those are over-represented in the sample as a whole.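 Single-concentration screen, 48 h exposure, 96-well plates. Endpoint: percent growth. Below 10 = active.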 A number with no mark means an inactive call. Active and inactive are the calls of the source.

As for `COc1ccc(Cl)cc1NC(N)=S`, the growth is 108% in assay [1]; 104% in [2]; 104% in assay [3]; 104% in assay [4]; 112% in [5]; 99.5% in assay [6]. Besides, the values for the growth in assay [7], in [8] and in [9] were 106%, 99.8% and 105%, respectively.

`Cc1ccc(-c2csc3nc(C)c(CCCl)c(=O)n23)cc1`: the growth in assay [1] was 104%; in [2], 95%; in assay [3] it was 107%; in [4] it was 79.9%; in [5] it was 106%; in assay [6], 91.4%. The figures for the growth in [7], in assay [8] and in [9] were 104%, 108% and 103%, respectively.

`COc1ccc(/C=C/C(=O)OCC(=O)NNC(=O)c2ccccc2)cc1OC`: the growth is 101% in assay [1]; 90.2% in [2]; 105% in assay [3]; 94.8% in assay [4]; 97.1% in assay [5]; 108% in assay [6]. Moreover, the values for the growth in assay [7], in assay [8] and in assay [9] were 89.6%, 91% and 107%, respectively.

For the molecule `O=C(c1ccccc1)C(Cl)C(Cl)c1ccccc1` (stereo not given), the growth was 45.7% in assay [1]; -1.74% (active) in assay [2]; 4.33% (active) in assay [3]; 25.8% in [4]; 17.2% in assay [5]; 82.5% in [6]. In addition, the growth is 104% in assay [7], 31% in assay [8] and 46.8% in [9].

`O=C1Nc2cc(Cl)ccc2/C1=C/c1ccc(N2CCOCC2)s1`: the growth in assay [1] is 110%; in assay [2], 98.5%; in [3] it was 96.5%; in assay [4], 99%; in assay [5], 93.9%; in assay [6], 114%. Further, the growth in assay [7] was 86.8%; in [8], 92.3%; in assay [9], 111%.

Take `Cn1c(=O)c2c(nc3n2CCN(CCc2ccc(OCCN4CCOCC4)cc2)C3)n(C)c1=O`: the growth in [1] was 109%; in assay [2], 109%; in assay [3], 106%; in assay [4], 104%; in [5] it was 111%; in assay [6], 105%. For the same molecule, the growth in assay [7] is 106%; in [8], 109%; in [9] it was 105%.

Consider `Cc1oc2ncnc(Nc3ccccc3)c2c1C(=O)NCCO`, for which the growth in [1] was 105%; in [2] it was 29.4%; in assay [3], 107%; in assay [4] it was 75%; in assay [5], 104%; in [6], 99.8%. Also, the growth in assay [7] was 100%; in assay [8], 88.6%; in assay [9] it was 106%.

For the molecule `CN(C)c1nc(N)c(N=O)c(N)n1`, the growth in assay [1] was 113%; in assay [2] it was 103%; in assay [3], 118%; in assay [4], 108%; in assay [5], 118%; in [6], 110%. The growth in [7] is 127%; in assay [8], 110%; in assay [9] it was 111%.

For `COc1ncc(-c2ccc3ncnc(Nc4cccc(Cl)c4)c3c2)cc1NS(=O)(=O)C1CC1`, the growth is 26% in assay [1]; 60.5% in assay [2]; 15.9% in assay [3]; 37.9% in assay [4]; 1.04% (active) in assay [5]; 43% in assay [6]. In addition, the growth in assay [7] is 34.2%; in assay [8], 27%; in [9] it was 56.6%.

Take `C/C(=C\c1csc(C)n1)[C@@H]1C[C@@H]2O[C@]2(C)CCC[C@H](C)[C@H](O)[C@@H](C)C(=O)C(C)(C)[C@@H](O)CC(=O)N1`: the growth in assay [1] was -78.9% (active); in assay [2], 1.67% (active); in assay [3] it was 66.3%; in assay [4], -54.7% (active); in assay [5], -83.3% (active); in assay [6], -47.8% (active). In addition, the growth in assay [7] is -64.6% (active); in assay [8], -87.4% (active); in assay [9] it was -44.1% (active).

As to `Nc1nn2cc(-c3ccc(Cl)s3)nc2c2ccccc12`, the growth in [1] is 99%; in assay [2], 85.3%; in assay [3], 101%; in assay [4], 68.9%; in [5], 133%; in assay [6], 94.1%. The growth in assay [7] is 93.7%; in [8] it was 81.7%; in [9], 97%.

For the molecule `O=S(=O)(NCCNc1cc(-c2cn(-c3ccccc3)nc2-c2ccccc2)ccn1)c1ccc(F)cc1`, the growth in assay [1] was 88.3%; in assay [2] it was 54.3%; in [3], 101%; in assay [4], 80.1%; in assay [5], 75.1%; in assay [6], 83.2%. In addition, the growth was 87.6% in assay [7], 103% in [8] and 87% in assay [9].

As for `O=C(Nc1ccc(I)cc1)c1cccc([N+](=O)[O-])c1O`, the growth in [1] is 32.5%; in [2], 14.7%; in assay [3] it was -4.07% (active); in [4], 16.8%; in assay [5] it was 31.1%; in assay [6], 24.1%. Also, the growth is 4.77% (active) in assay [7], 14.8% in assay [8] and 15.7% in assay [9].

With `COc1ccc(/C(=N\O)c2cc(OC)c(OC)c(OC)c2)c(OC)c1N`, the growth in [1] was 15.3%; in assay [2], 7.11% (active); in assay [3], 48.9%; in assay [4], 36.9%; in [5] it was 16.8%; in assay [6] it was 42.1%. Besides, the values for the growth in [7], in [8] and in assay [9] were -9.97% (active), -35.2% (active) and 7.17% (active), respectively.

In the case of `COc1ccc2c(c1)NC(=O)CN2c1nc(C)nc2ccccc12`, the growth in [1] is -0.215% (active); in [2] it was 9.83% (active); in assay [3] it was 67.6%; in [4] it was 11.6%; in assay [5], 55.1%; in assay [6], 24.4%. Moreover, the growth was 14.2% in [7], -0.932% (active) in assay [8] and 10.8% in assay [9].
